Experimental data reported in the supplement of paper PMC10849652.
Targets with a hit are over-represented here; the source holds about 7,900 in all. About 0.6% of all pairs of compound and target were hits.

Assays:
Assay in all cases: log2 fold change, soluble protein after heating vs DMSO (PISA); higher = thermal stabilisation; K562 cells, 10 uM, 30 min; active = over 0.2 and 3.5 SD of the protein, either way, in both replicates (recomputed)
IRAK-1-4 Inhibitor I = compound: C1COCCN1CCN2C3=CC=CC=C3N=C2NC(=O)C4=CC(=CC=C4)[N+](=O)[O-] [IRAK-1-4 Inhibitor I]
In short: (§1)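 Thermal stability values are relative to control samples and come from duplicates. They are expressed as log2 fold changes. For measurement, K562 cells (2×10^6 cells/mL) received 10 μM compound for 30 min, and aliquots were heated for 3 min over 48°C-58°C, pooled, and extracted at 4°C in PBS with 0.5% NP-40. Soluble protein, the supernatant after 21,000xg for 90 min, was quantified by TMTpro 16plex LC-MS/MS with equalised channel sums.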

ibrutinib = compound: C=CC(=O)N1CCC[C@@H](n2nc(-c3ccc(Oc4ccccc4)cc3)c3c(N)ncnc32)C1 [ibrutinib]
In short: as §1

[1] = compound: CC(=O)c1cnc2ccc(-c3cc(Cl)c(O)c(Cl)c3)nc2c1N[C@H]1CC[C@H](CN(C)C)CC1
In short: as §1

ralimetinib = compound: CC(C)(C)Cn1c(N)nc2ccc(-c3[nH]c(C(C)(C)C)nc3-c3ccc(F)cc3)nc21 [ralimetinib]
In short: as §1

[2] = compound: CC(C)(O)CC(=O)NCCn1ccc2ncnc(Nc3ccc(Oc4cccc(C(F)(F)F)c4)c(Cl)c3)c21
In short: as §1

[3] = compound: CC(C)C1=C2N=C(C=C(N2N=C1)NCC3=CC=CC=C3)NCCCCCCN
In short: as §1

[4] = compound: CC(C)C[C@@H](C=O)NC(=O)[C@H](CC(C)C)NC(=O)[C@H](CC(C)C)NC(=O)OCc1ccccc1
In short: as §1

pinometostat = compound: CC(C)N(C[C@H]1O[C@@H](n2cnc3c(N)ncnc32)[C@H](O)[C@@H]1O)[C@H]1C[C@@H](CCc2nc3cc(C(C)(C)C)ccc3[nH]2)C1 [pinometostat]
In short: as §1

[5] = compound: CC1=C(C(CC(=O)N1)C2=CC=C(C=C2)C(F)(F)F)C(=O)NC3=C(C=C4C(=C3)C=NN4)F
In short: as §1

[6] = compound: CC1=C(C2=C(C=C1)C(=O)C3=CC=CC=C3N2CCCN)C
In short: as §1

Measured: log2 fold change

TRIM4 (UniProt Q9C037)
UniProt Q9C037, sequence (Q9C037 whole entry, looked up): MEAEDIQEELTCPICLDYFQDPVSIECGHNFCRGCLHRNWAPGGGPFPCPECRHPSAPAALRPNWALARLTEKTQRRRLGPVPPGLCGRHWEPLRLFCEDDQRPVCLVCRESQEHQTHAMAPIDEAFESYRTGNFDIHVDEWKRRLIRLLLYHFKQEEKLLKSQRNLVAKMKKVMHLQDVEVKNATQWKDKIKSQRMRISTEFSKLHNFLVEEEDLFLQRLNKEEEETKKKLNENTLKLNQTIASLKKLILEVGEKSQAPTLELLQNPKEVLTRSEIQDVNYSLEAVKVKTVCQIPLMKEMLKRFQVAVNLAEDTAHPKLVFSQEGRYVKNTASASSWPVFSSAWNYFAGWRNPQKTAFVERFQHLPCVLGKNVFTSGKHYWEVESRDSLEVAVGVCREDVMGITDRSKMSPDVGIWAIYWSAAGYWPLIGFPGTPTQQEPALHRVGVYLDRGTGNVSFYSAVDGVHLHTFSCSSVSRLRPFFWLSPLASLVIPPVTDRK
inactive: IRAK-1-4 Inhibitor I -0.157 | ibrutinib 0.173 | [1] -0.063 | ralimetinib 0.023 | [2] -0.183 | [3] -0.078 | [4] -0.013 | pinometostat 0.173 | [5] -0.023 | [6] 0.089

TOM1L1 (UniProt O75674)
inactive: IRAK-1-4 Inhibitor I 0.006 | ibrutinib -0.001 | [1] -0.014 | ralimetinib -0.047 | [2] -0.013 | [3] 0.019 | [4] 0.028 | pinometostat -0.023 | [5] 0.006 | [6] -0.019

TSFM (UniProt P43897)
inactive: IRAK-1-4 Inhibitor I -0.065 | ibrutinib -0.134 | [1] -0.067 | ralimetinib 0.011 | [2] -0.254 | [3] 0.069 | [4] -0.058 | pinometostat -0.08 | [5] -0.066 | [6] 0.258

XPNPEP3 (UniProt Q9NQH7)
UniProt Q9NQH7, sequence (Q9NQH7 whole entry, looked up): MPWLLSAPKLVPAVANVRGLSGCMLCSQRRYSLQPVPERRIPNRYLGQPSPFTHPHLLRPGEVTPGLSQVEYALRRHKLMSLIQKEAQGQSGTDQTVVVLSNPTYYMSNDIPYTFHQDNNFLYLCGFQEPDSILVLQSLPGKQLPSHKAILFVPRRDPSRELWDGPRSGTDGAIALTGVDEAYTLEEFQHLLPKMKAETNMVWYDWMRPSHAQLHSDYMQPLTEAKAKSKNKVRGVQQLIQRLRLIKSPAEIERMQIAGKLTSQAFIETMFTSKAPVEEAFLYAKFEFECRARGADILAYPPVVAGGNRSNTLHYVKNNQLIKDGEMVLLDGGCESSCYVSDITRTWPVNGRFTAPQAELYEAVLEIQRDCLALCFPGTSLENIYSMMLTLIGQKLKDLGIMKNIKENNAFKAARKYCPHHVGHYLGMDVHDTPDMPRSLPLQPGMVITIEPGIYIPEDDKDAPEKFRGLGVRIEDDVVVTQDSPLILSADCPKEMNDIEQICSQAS
inactive: IRAK-1-4 Inhibitor I 0.061 | ibrutinib 0.044 | [1] 0.019 | ralimetinib -0.013 | [2] 0.021 | [3] -0.002 | [4] -0.018 | pinometostat -0.015 | [5] -0.003 | [6] -0.028

VPS50 (UniProt Q96JG6)
inactive: IRAK-1-4 Inhibitor I -0.046 | ibrutinib -0.009 | [1] -0.003 | ralimetinib 0.12 | [2] -0.138 | [3] -0.099 | [4] 0.053 | pinometostat -0.014 | [5] 0.025 | [6] 0.023

VPS28 (UniProt Q9UK41)
inactive: IRAK-1-4 Inhibitor I -0.052 | ibrutinib 0.058 | [1] -0.018 | ralimetinib -0.051 | [2] -0.13 | [3] -0.189 | [4] 0.027 | pinometostat 0.059 | [5] 0.075 | [6] 0.04

UBA1 (UniProt P22314)
inactive: IRAK-1-4 Inhibitor I -0.145 | ibrutinib -0.058 | [1] -0.047 | ralimetinib 0.068 | [2] -0.15 | [4] -0.055 | pinometostat 0.019 | [5] 0.023 | [6] 0.336
active: [3] -0.363

UBE2J1 (UniProt Q9Y385)
UniProt Q9Y385, sequence (Q9Y385 whole entry, looked up): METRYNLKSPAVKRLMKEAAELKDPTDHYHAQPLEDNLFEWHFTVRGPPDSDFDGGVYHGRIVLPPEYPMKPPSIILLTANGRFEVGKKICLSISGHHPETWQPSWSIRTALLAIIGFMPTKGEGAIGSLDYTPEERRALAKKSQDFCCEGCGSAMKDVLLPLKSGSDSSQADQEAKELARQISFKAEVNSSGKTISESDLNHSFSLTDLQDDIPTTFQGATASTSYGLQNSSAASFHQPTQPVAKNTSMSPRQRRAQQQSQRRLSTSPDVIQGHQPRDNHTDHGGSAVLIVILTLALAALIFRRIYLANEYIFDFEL
inactive: IRAK-1-4 Inhibitor I -0.447 | ibrutinib 0.013 | [1] -0.077 | ralimetinib -0.02 | [2] -0.106 | [3] -0.284 | [4] 0.188 | pinometostat 0.096 | [5] 0.101 | [6] -0.047

VPS13B (UniProt Q7Z7G8)
inactive: IRAK-1-4 Inhibitor I 0.05 | ibrutinib -0.013 | [1] -0.016 | ralimetinib -0.042 | [2] -0.06 | [4] 0.121 | pinometostat 0.007 | [5] 0.03 | [6] 0.015
active: [3] -0.241

VAMP7 (UniProt P51809)
inactive: IRAK-1-4 Inhibitor I 0.018 | ibrutinib -0.048 | [1] -0.041 | ralimetinib -0.022 | [2] -0.006 | [3] -0.169 | [4] -0.001 | pinometostat -0.027 | [5] -0.011 | [6] 0.025

TYW1 (UniProt Q9NV66)
inactive: IRAK-1-4 Inhibitor I -0.031 | ibrutinib -0.043 | [1] -0.096 | ralimetinib 0.044 | [2] 0 | [3] 0.03 | [4] -0.056 | pinometostat 0.005 | [5] -0.074 | [6] 0.051

USP14 (UniProt P54578)
UniProt P54578, sequence (P54578 whole entry, looked up): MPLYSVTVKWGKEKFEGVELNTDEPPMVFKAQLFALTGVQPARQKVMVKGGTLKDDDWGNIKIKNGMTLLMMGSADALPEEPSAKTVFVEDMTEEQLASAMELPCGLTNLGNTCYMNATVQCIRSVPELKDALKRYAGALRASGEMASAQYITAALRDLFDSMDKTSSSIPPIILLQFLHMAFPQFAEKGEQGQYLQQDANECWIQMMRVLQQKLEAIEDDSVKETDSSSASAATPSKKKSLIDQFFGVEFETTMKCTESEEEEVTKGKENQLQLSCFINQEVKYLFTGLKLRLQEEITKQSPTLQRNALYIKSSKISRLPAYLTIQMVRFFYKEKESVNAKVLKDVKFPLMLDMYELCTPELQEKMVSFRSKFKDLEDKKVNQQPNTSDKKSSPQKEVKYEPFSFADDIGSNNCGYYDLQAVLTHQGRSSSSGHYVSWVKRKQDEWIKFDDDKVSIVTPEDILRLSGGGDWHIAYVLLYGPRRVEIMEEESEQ
inactive: IRAK-1-4 Inhibitor I -0.013 | ibrutinib -0.045 | [1] -0.004 | ralimetinib 0.021 | [2] -0.028 | [3] -0.068 | [4] 0.044 | pinometostat -0.031 | [5] 0 | [6] 0.014

TRMT10A (UniProt Q8TBZ6)
inactive: IRAK-1-4 Inhibitor I 0.056 | ibrutinib -0.009 | [1] -0.065 | ralimetinib -0.006 | [2] -0.107 | [3] -0.075 | [4] -0.01 | pinometostat 0.042 | [5] 0.02 | [6] 0.066

TOMM5 isoform 2 (UniProt Q8N4H5)
UniProt Q8N4H5, sequence (Q8N4H5 whole entry, looked up): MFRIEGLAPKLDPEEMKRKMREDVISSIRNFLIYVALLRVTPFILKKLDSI
inactive: IRAK-1-4 Inhibitor I 0.037 | ibrutinib 0.01 | [1] -0.033 | ralimetinib -0.099 | [2] -0.048 | [3] 0.221 | [4] 0.036 | pinometostat 0.148 | [5] -0.004 | [6] 0.003

WDR43 (UniProt Q15061)
active: [6] 0.222
inactive: IRAK-1-4 Inhibitor I 0.023 | ibrutinib 0.019 | [1] 0.012 | ralimetinib -0.088 | [2] -0.003 | [3] 0.199 | [4] -0.039 | pinometostat -0.035 | [5] 0.009

TRABD (UniProt Q9H4I3)
active: [3] 0.416
inactive: IRAK-1-4 Inhibitor I -0.046 | ibrutinib 0.007 | [1] -0.032 | ralimetinib 0.073 | [2] 0.277 | [4] 0.045 | pinometostat 0.018 | [5] -0.005 | [6] -0.005

UBE3D (UniProt Q7Z6J8)
inactive: IRAK-1-4 Inhibitor I 0.029 | ibrutinib 0.047 | [1] 0.026 | ralimetinib 0.015 | [2] 0.088 | [3] 0.011 | [4] -0.061 | pinometostat -0.012 | [5] -0.045 | [6] 0.051

TPP1 (UniProt O14773)
active: [3] -0.492
inactive: IRAK-1-4 Inhibitor I -0.007 | ibrutinib -0.01 | [1] -0.006 | ralimetinib -0.025 | [2] 0.059 | [4] 0.043 | pinometostat -0.052 | [5] 0.025 | [6] -0.009

TMEM179B (UniProt Q7Z7N9)
UniProt Q7Z7N9, sequence (Q7Z7N9 whole entry, looked up): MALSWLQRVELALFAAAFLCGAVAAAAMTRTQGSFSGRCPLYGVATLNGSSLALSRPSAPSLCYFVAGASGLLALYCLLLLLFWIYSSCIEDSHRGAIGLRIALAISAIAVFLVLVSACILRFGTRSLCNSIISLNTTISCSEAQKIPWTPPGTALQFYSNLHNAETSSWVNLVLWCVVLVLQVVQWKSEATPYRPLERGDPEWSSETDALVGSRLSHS
inactive: IRAK-1-4 Inhibitor I 0.04 | ibrutinib -0.05 | [1] -0.061 | ralimetinib -0.008 | [2] -0.24 | [3] -0.011 | [4] -0.021 | pinometostat -0.024 | [5] 0.017 | [6] 0.019

XPO1 (UniProt O14980)
inactive: IRAK-1-4 Inhibitor I -0.013 | ibrutinib -0.045 | [1] 0.011 | ralimetinib 0.018 | [2] -0.196 | [4] -0.04 | pinometostat -0.013 | [5] -0.001 | [6] -0.011
active: [3] -0.282

VTI1B (UniProt Q9UEU0)
active: [3] -0.261
inactive: IRAK-1-4 Inhibitor I -0.074 | ibrutinib 0.027 | [1] -0.033 | ralimetinib -0.081 | [2] 0.08 | [4] 0.002 | pinometostat -0.057 | [5] -0.001 | [6] 0.012

TTI1 (UniProt O43156)
inactive: IRAK-1-4 Inhibitor I -0.012 | ibrutinib 0.009 | [1] -0.065 | ralimetinib 0.1 | [2] -0.113 | [3] -0.059 | [4] 0.016 | pinometostat 0.13 | [5] -0.011 | [6] 0.074

TNFRSF8 (UniProt P28908)
UniProt P28908, sequence (P28908 whole entry, looked up): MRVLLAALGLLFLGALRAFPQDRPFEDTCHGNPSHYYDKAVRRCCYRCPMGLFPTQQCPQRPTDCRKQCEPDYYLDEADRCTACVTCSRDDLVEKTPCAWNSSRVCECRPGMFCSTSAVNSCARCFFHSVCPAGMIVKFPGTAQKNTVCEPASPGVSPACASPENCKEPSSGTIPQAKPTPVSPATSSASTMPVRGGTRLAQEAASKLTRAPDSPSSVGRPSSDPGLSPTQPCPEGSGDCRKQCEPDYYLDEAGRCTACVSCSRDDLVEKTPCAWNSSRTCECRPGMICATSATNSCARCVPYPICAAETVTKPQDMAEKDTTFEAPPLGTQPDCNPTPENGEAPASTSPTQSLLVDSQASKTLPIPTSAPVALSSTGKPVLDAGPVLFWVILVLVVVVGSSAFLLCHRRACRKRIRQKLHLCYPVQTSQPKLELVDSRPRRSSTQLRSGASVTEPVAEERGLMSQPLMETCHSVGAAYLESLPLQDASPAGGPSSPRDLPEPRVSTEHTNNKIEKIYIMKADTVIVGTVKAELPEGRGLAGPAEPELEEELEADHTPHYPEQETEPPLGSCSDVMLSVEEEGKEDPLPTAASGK
active: [3] 0.219
inactive: IRAK-1-4 Inhibitor I 0.056 | ibrutinib 0.046 | [1] 0.005 | ralimetinib -0.143 | [2] 0.016 | [4] 0.074 | pinometostat -0.01 | [5] 0.003 | [6] -0.022

TMEM208 (UniProt Q9BTX3)
inactive: IRAK-1-4 Inhibitor I 0.04 | ibrutinib -0.09 | [1] 0.078 | ralimetinib -0.145 | [2] -0.088 | [4] 0.046 | pinometostat 0.081 | [5] -0.016 | [6] 0.081
active: [3] -0.412

VPS11 (UniProt Q9H270)
active: [3] -0.375
inactive: IRAK-1-4 Inhibitor I 0.115 | ibrutinib -0.038 | [1] -0.032 | ralimetinib 0.038 | [2] -0.069 | [4] 0.062 | pinometostat 0.011 | [5] 0.016 | [6] 0.031

UBLCP1 (UniProt Q8WVY7)
inactive: IRAK-1-4 Inhibitor I -0.029 | ibrutinib -0.072 | [1] -0.057 | ralimetinib -0.104 | [2] -0.061 | [3] -0.027 | [4] 0.191 | pinometostat 0.017 | [5] -0.023 | [6] -0.155

XPO5 (UniProt Q9HAV4)
UniProt Q9HAV4, sequence (Q9HAV4 whole entry, looked up): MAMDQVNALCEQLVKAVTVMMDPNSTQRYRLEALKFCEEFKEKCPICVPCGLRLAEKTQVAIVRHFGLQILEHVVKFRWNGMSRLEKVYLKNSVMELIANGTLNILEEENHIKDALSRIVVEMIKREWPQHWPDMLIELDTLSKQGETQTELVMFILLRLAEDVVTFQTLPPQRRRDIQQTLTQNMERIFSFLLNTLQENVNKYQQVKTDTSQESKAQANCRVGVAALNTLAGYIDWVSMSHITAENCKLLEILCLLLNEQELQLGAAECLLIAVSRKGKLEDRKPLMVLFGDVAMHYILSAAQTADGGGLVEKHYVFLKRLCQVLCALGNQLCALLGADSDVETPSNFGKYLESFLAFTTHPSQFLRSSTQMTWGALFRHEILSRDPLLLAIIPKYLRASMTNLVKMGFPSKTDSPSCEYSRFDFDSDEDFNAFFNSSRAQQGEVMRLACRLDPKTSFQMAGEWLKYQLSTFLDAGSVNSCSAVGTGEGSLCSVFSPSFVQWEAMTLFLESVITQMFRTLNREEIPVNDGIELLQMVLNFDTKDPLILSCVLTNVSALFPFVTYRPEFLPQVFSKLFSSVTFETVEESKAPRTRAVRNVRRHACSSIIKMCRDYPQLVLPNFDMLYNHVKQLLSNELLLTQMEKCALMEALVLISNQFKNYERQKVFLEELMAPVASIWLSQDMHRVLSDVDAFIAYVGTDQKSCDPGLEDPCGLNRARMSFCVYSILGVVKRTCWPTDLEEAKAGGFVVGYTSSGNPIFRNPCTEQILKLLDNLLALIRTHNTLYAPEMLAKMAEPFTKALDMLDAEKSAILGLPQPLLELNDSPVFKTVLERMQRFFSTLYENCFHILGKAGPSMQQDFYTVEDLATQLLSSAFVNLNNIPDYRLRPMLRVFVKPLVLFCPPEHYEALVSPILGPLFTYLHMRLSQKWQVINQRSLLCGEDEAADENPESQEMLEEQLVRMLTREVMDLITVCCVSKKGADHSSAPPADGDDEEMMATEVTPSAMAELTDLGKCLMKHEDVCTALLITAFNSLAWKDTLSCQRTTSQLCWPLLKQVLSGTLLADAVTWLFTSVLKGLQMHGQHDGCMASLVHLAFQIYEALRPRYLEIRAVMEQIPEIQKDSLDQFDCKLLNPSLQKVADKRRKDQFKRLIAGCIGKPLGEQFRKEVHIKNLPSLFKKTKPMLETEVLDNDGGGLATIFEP
active: [6] -0.204
inactive: IRAK-1-4 Inhibitor I -0.004 | ibrutinib -0.027 | [1] 0.032 | ralimetinib 0.001 | [2] -0.141 | [3] -0.21 | [4] -0.021 | pinometostat -0.01 | [5] 0

VPS39 (UniProt Q96JC1)
inactive: IRAK-1-4 Inhibitor I -0.055 | ibrutinib -0.015 | [1] -0.036 | ralimetinib -0.018 | [2] -0.039 | [3] -0.265 | [4] 0.031 | pinometostat 0.032 | [5] -0.027 | [6] 0.008

TMEM189-UBE2V1 (UniProt I3L0A0)
inactive: IRAK-1-4 Inhibitor I 0.048 | ibrutinib 0.022 | [1] -0.022 | ralimetinib 0.006 | [2] -0.024 | [3] 0.031 | [4] -0.028 | pinometostat -0.046 | [5] 0.03 | [6] 0.037

USP7 (UniProt Q93009)
UniProt Q93009, sequence (Q93009 whole entry, looked up): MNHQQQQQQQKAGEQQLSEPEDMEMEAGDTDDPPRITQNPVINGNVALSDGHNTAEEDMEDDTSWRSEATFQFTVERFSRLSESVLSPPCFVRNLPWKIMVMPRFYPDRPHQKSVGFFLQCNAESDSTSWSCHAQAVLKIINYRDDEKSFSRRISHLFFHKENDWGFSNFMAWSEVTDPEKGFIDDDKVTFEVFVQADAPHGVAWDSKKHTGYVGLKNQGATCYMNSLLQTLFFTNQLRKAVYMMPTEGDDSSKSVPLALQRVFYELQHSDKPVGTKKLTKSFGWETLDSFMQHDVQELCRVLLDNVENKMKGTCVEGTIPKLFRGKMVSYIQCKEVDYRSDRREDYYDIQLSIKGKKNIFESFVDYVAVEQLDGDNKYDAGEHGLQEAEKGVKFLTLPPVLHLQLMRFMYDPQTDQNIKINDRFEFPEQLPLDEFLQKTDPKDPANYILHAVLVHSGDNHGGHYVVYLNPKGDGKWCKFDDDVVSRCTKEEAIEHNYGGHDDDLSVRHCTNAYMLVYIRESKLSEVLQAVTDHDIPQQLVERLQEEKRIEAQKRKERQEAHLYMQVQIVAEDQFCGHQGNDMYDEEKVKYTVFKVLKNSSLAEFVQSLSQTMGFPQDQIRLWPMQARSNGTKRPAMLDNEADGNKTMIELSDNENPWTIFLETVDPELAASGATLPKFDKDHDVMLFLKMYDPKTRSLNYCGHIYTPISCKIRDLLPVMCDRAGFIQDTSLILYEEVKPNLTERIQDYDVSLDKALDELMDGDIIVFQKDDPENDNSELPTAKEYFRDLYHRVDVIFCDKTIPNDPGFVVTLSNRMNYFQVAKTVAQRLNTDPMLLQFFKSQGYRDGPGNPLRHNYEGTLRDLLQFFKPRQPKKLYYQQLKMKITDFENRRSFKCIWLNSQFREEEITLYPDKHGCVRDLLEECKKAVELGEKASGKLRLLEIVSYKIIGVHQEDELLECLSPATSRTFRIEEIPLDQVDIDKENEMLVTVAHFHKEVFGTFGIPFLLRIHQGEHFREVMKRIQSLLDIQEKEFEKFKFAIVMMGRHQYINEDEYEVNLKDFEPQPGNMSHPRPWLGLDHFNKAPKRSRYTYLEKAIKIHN
inactive: IRAK-1-4 Inhibitor I -0.102 | ibrutinib -0.021 | [1] -0.078 | ralimetinib 0 | [2] -0.172 | [3] -0.198 | [4] 0.012 | pinometostat 0.024 | [5] 0 | [6] 0.17
